# Measurements from paper PMC4336329 (PLoS ONE, 2015).
# Out of some 310,000 compounds screened, about 14,000 (4.5%) showed an effect of 50% or more. Effects have a minus sign here. This excerpt belongs to a sample that is enriched for strong results.
# Molecular target: human ether-à-go-go-related gene (hERG) potassium channel (human, UniProt Q12809)
# Test: primary screen, population patch clamp on CHO cells stably expressing hERG; higher = less effect of the substance
# 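Further: peak tail current of the secondary pulse compared with the same well before compound.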
# Chain of human ether-à-go-go-related gene (hERG) potassium channel (Q12809 whole entry, looked up): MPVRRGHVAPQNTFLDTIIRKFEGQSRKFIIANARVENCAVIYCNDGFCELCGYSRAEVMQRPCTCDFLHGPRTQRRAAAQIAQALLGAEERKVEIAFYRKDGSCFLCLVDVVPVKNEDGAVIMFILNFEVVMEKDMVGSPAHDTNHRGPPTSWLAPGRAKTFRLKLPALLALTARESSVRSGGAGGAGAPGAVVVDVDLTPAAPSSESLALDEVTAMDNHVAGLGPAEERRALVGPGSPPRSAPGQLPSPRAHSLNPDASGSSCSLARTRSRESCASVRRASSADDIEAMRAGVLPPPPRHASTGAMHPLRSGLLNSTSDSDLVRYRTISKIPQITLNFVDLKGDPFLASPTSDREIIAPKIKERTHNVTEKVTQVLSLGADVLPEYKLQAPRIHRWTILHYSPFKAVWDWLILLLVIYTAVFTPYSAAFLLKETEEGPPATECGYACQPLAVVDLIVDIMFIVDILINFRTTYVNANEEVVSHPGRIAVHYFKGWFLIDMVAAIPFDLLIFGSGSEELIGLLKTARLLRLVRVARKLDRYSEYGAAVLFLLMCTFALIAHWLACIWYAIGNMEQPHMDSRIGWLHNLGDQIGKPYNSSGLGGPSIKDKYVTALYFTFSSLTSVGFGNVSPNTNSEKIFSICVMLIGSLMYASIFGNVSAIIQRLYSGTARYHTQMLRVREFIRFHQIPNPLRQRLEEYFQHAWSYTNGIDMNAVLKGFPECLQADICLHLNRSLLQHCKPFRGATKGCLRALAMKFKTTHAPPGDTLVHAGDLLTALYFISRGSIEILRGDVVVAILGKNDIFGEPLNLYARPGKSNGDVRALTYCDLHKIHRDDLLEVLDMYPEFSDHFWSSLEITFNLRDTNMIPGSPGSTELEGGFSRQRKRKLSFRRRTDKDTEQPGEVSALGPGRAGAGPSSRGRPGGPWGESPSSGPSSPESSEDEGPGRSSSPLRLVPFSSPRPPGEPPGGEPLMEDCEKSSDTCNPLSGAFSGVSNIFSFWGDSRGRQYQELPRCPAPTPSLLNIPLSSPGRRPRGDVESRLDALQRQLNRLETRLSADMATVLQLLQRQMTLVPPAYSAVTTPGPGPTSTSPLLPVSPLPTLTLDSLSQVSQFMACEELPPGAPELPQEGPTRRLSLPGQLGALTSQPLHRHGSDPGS
row,SMILES,"hERG current change (%, negative = inhibition) at 10uM [%]"
1,Cn1nc(C(=O)OCc2ccccc2F)c2ccccc2c1=O,13
2,CC1CC(C)CN(C(=O)c2ccc(Br)c(S(=O)(=O)N3CCOCC3)c2)C1 (stereo not shown),-26.6
3,COc1ccccc1/C=N/Nc1nccnc1Cl,-11.5
4,COC(=O)c1cccc(NC(=O)CCNC(=O)c2ccco2)c1,18.8
5,COc1cc(C(CC(=O)N2CCCC2)c2c(OC)cc(OC)c3ccc(=O)oc23)cc(OC)c1OC (stereo not shown),2.42
6,CCN1C(=O)C(CC(=O)Nc2ccc(OC)cc2)N(CCCN2CCN(c3ccc(OC)cc3)CC2)C1=S (stereo not shown),-68
7,CCc1ccc(NC(=S)N(CCCN2CCN(C)CC2)Cc2cccs2)cc1,-62.5
8,COc1cccc(C2CC(c3ccc(NS(C)(=O)=O)cc3)=NN2C(=O)c2ccccc2)c1OC (stereo not shown),-64.4
9,COc1cccc(CNC(=O)CC2C(=O)NCCN2CCCc2ccccc2)c1 (stereo not shown),-6.17
10,C/C(=N\NC(=O)Cc1ccccc1)c1cccnc1,15.3
11,COc1ccc(CCC(=O)OC(C)C(=O)c2ccc(C)cc2)cc1 (stereo not shown),0.769
12,O=C(Cn1c(CO)nc2ccccc21)Nc1cc(C(F)(F)F)ccc1N1CCOCC1,1.37
13,CCc1ccc(NC(=O)CNCc2ccc(OC)c(OC)c2)cc1.O=C(O)C(=O)O,-21.3
14,O=C(Nc1ccc2c(c1)CCC2)c1cccs1,24.7
15,COc1ccc(CNC(=S)Nc2ccc(S(N)(=O)=O)cc2)cc1,22.1
16,C/C(=N/OC(=O)c1c(F)cccc1F)c1nccs1,3.34
17,CC(=O)Nc1ccc(S(=O)(=O)N(C)Cc2ccccc2)cc1,-12.7
18,CCC(C)(C)NC(=O)CSc1nc(Cc2ccccc2)nc2ccccc12,11.5
19,COc1ccc(OCc2cccc(C(=O)N3CCCC3)c2)cc1,-3.08
20,CCCCCCn1c(CN2CCN(C(=O)OCC)CC2)nc2c1c(=O)n(C)c(=O)n2C,-53.5
21,CCN(CC)CCNC(=O)c1c(C)n(-c2ccccc2)c2cc(Br)c(OC)cc12,-51.5
22,O=C(Nc1nccs1)C1CCN(S(=O)(=O)c2ccc(F)cc2)CC1,2.1

row,SMILES,"hERG current change (%, negative = inhibition) at 10uM [%]"
1,N#Cc1ccccc1Oc1ccccc1C=O,-16.8
2,C/C(CC(=O)N(C(C)C)C(C)C)=N\NC(=O)COc1ccc(Br)cc1Br,-51.3
3,COc1ccc(NC(=O)C2(c3ccc(NC(=O)c4ccc(OC)cc4)cc3)CCCC2)cc1,-9.88
4,COc1cc(C)c(CN2CCN(C(C)C(=O)NC(C)c3ccccc3)CC2)cc1OC (stereo not shown),-18.3
5,Cc1csc(-c2cnn(-c3ccccc3)c2NC(=O)c2cccc(C(F)(F)F)c2)n1,9.98
6,Cc1cc(CNC(=O)CC2C(=O)NCCN2Cc2ccc(-c3ccccc3)cc2)nn1C (stereo not shown),-4.68
7,COc1ccc(OCC(=O)NNC(=O)c2nn(C)c(=O)c3ccccc23)cc1,-21.1
8,O=C(Cc1ccc(Br)cc1)NC1CCN(Cc2ccccc2)CC1,-56
9,C=C(C)C(=O)N1CC2(CC(c3cccc(NC(=O)/C(C)=C\C)c3)=NO2)C[C@H]1C(N)=O (stereo partly shown),2.26
10,Cc1cc(C)nc(SCc2cc(=O)c(OC(=O)c3cccc([N+](=O)[O-])c3)co2)n1,-32.5
11,O=C(NC1CCCCC1)c1ccc(-c2cccc([N+](=O)[O-])c2)o1,12.4
12,CCN1CCN(c2ccc(NC(=O)c3cccnc3)cc2Cl)CC1,-16.8
13,CC(=O)N1c2ccc(S(=O)(=O)N3CCCC3C(=O)Nc3cccc(F)c3)cc2CC1C (stereo not shown),-32.8
14,CN(C)CCCCOc1ccccc1F.O=C(O)C(=O)O,14.4
15,COc1ccccc1Oc1coc2cc(OC(=O)N3CCOCC3)ccc2c1=O,-56.4
16,Cc1ccc(OP(=O)(NC(C)c2ccccc2)Oc2ccc(C)cc2)cc1 (stereo not shown),17.6
17,CCN1CCN(c2cc(C)c3cc(NC(=S)NCc4cccs4)ccc3n2)CC1,-59.7
18,O=C(CSC(=S)N1CCCC1)c1ccccc1,4.99
19,C=CCN1CCN(C(=O)c2oc3ccccc3c2C)CC1,-0.434
20,N#Cc1ccsc1NC(=O)CN1CCN(S(=O)(=O)c2cc(Cl)ccc2Cl)CC1,-32
21,C/C(=N\NC(=O)c1ccc(N(C)C)cc1)c1ccc(C)c(C)c1,-14.5
